# The full list was thinned out, with hits kept by preference.
# RmlC RmlD mix = inhibitors of RmlC and RmlD coupled enzymes | RmlC/RmlD coupled enzyme inhibition, 384-well mixture HTS | inhibition, % at 5.5 µM | 110,000 tested, 0.39% active | AID 1532; in the data active = inhibition above about 30%, passing the limit was not always enough; inconclusive = no clear call, values can overlap the other calls
# HIV RNase H inh-1 = blocks HIV-1 RNase H cleavage of RNA/DNA duplex | 65,000 tested, 1.9% active | P04585 | inhibition, % at 10 µM | AID 565 | RT-RNase H RNA/DNA duplex cleavage, fluorescence; in the data active = inhibition above about 50%
# HIV RNase H inh-2 = confirmation of HIV-1 reverse transcriptase RNase H inhibitors; shares compounds with HIV RNase H inh-1; Recombinant RT RNase H, fluorescent RNA/DNA duplex cleavage; 1,000 tested, 39% active; inhibition, % at 10 µM; in the data active = inhibition above about 48%; inconclusive = no clear call, values can overlap the other calls
# * = called active by the depositor; ? = inconclusive; / = not tested or not shown.
SMILES,RmlC RmlD mix,HIV RNase H inh-1,HIV RNase H inh-2
CC(C)OC(=O)CSc1nnc(-c2ccc(C(C)(C)C)cc2)n1N,/,82*,63*
CCOC(=O)c1ccc(NC(=O)COc2ccc(S(=O)(=O)NC(C)(C)C)cc2)cc1,-3,/,/
CC(/C=C(\NC(=O)c1ccccc1)C(=O)N=Nc1c(O)[nH]c2ccc(C)cc12)=C\c1ccccc1,1,/,/
Cc1ccc(C(c2nnnn2Cc2ccccc2)N2CCN(Cc3ccccc3)CC2)cc1 (configuration not stated),8,/,/
NC(=O)c1oc2ccccc2c1NC(=O)c1nc2ccccc2s1,-5,5,/
N#Cc1c2c(c(-c3ccco3)[nH]c1=O)CCCC2,-5,-7,/
COCc1n[nH]c(=S)n1-c1cccc2ccccc12,2,4,/
COC(=O)C1(C(=O)OC)NOC2C(=O)N(c3ccccc3)C(=O)C21 (configuration not stated),1,/,/
CCCCOC(=O)CSCC(=O)Nc1cc(C)on1,-10,71*,5
Cc1noc(C(=O)Nc2sc3c(c2C#N)CCC3)c1Cl,10,67*,9
COc1cccc(C(=O)Nc2ccc(-c3nc4ccccc4o3)c(O)c2)c1,-160,66*,24
Cc1ccc(C)c(Cn2c(=O)n(CCC(=O)NCc3ccco3)c(=O)c3ccccc32)c1,/,75*,48
CCn1c(Cc2ccccc2)nnc1SCC(=O)Nc1nc(C)cs1,8,/,/
NS(=O)(=O)c1ccc(S(=O)(=O)N2CCCC2)cc1,7,/,/
CN1CCN(Cc2c(O)ccc3c(-c4ccccc4)cc(=O)oc23)CC1,-6,4,/
COc1ccc(CCn2c(SCC(=O)Nc3cc(C)on3)nc3ccccc3c2=O)cc1OC,/,0,/
CN1/C(=N\O)c2cccc3cccc1c23,16,61*,2
CC(C)Nc1ccc(C(CC(N)=O)NC(=O)Cc2ccc(Cl)cc2)cc1[N+](=O)[O-] (configuration not stated),7,/,/
COc1ccc(-c2c3c([nH]c(=S)c2C#N)CCC3)cc1,12,81*,25
CCOc1ccc(N2CC(=O)N(c3ccc(OCC)cc3)CC2=O)cc1,-15,/,/
O=C(Cn1nc(C(F)(F)F)c2c1CCCC2)NCc1ccco1,5,1,/
COc1ccc(CCNC(=O)CCCn2c(SCC#N)nc3ccccc3c2=O)cc1OC,15,-14,/
CCOC(=O)c1sc(N(C)C)nc1-c1ccccc1,9,/,/
O=C(COc1ccc(Cl)cc1)Nc1ccc2oc(-c3ccncc3)nc2c1,12,-1,/
Cc1ccc(-c2nnn(CC(=O)NCC3CC3)n2)o1,-4,/,/
SMILES,RmlC RmlD mix,HIV RNase H inh-1,HIV RNase H inh-2
COCCn1c(COC)nc2ccccc21,11,-22,/
Cc1ccc(NCc2ccccc2O)cc1,-4,/,/
COc1ccc(C(=O)OC(C(=O)c2ccccc2)c2ccccc2)cc1 (configuration not stated),0,/,/
Cc1ccc(-n2nc(C)c(C3C(C#N)=C(N)OC4=C3C(=O)CCC4)c2Cl)cc1 (configuration not stated),/,-19,/
COCCNC(=O)c1c(N)sc2c1CCCC2,1,63*,10
CC(C)c1nc(=S)c2ccccc2[nH]1,4,23,/
Cc1cccc(N2CCN(C(=O)n3ccnc3)CC2)c1C,11,-9,/
CCCn1c(SCCc2ccccc2)nc2c1c(=O)[nH]c(=O)n2C,20,7,/
Cc1ccc(C(C(=O)NCc2ccco2)N(CCc2ccccc2)C(=O)Cn2nnc3ccccc32)o1 (configuration not stated),4,8,/
C=C1CC2C(=O)N(Cc3cc(OC)ccc3OC)C(C(=O)OCC)(C(=O)OCC)C1N2C(=O)OC(C)(C)C (configuration not stated),-48,/,/
N#Cc1c(N)sc(=S)c2c1CCN(Cc1ccccc1)C2,119*,66*,35
CC(=O)C1=C(C)NC(SCC(N)=O)=C(C#N)C1c1cccnc1 (configuration not stated),23,62*,41
S=C(N=Nc1ccccc1)NNc1ccccc1,0,69*,32
CCCCCSc1nc2c(c(=O)[nH]c(=O)n2C)n1C,-2,-29,/
C[C@H]1CC[C@H]2C(=O)N[C@H](Cc3ccccc3)C(=O)N2[C@@H]1c1ccccc1,-12,/,/
Fc1cccc(F)c1CSc1nc2ccccc2[nH]1,-16,/,/
CCCCNC(=O)c1cc2c(=O)n3cccc(C)c3nc2n(CCN2CCOCC2)c1=N,/,-16,/
CN(C)CC(C)(C)CNS(=O)(=O)c1cccc(Cl)c1Cl,10,/,/
CCn1c(=O)cc(SCC(=O)NCCCN2CCN(c3ccc(F)cc3)CC2)c2ccccc21,4,66*,38
Cc1ccc(C)c(N=C2NC(=O)CS2)c1,-1,-14,/
COc1cc(OC)c2c(O)c3c(c(-c4c5c(c(O)c6c(OC)cc(OC)cc46)CO[C@@H](C)[C@H]5O)c2c1)[C@H](O)[C@H](C)OC3,12,/,/
COc1ccccc1NC(=O)COC(=O)c1cnccn1,-8,/,/
O=C(/C=N/O)NCCN1CCCCC1,-1,71*,23
CCCN(CCC)S(=O)(=O)c1ccc(C(=O)Nc2nnc(-c3cc(OC)cc(OC)c3)o2)cc1,/,53*,-11
COCCCn1c(C2CCCCC2)nc2oc3cc(OC)ccc3c(=O)c2c1=O,-15,9,/
SMILES,RmlC RmlD mix,HIV RNase H inh-1,HIV RNase H inh-2
CCOc1ccc(S(=O)(=O)Nc2nc3ccc(OC)cc3s2)cc1,-20,/,/
CCCc1cc(-n2cnc3ccccc32)n2c(nc3ccccc32)c1C#N,12,/,/
O=c1c2ccccc2sn1-c1ccc(S(=O)(=O)N2CCCC2)cc1,34,79*,27
N#CC1=C(N)SC(N)=C(C#N)C1c1ccnc2ccccc12,-9,65*,60*
Cc1cccc(Nc2n[nH]c(=S)s2)c1C,8,77*,85*
O=c1c2cc(N3CCOCC3)ccc2[nH]c(=S)n1Cc1ccc(Cl)cc1,-21,/,/
Cc1c(NS(=O)(=O)c2ccccc2)cc(Cl)c(O)c1C,-5,74*,33
COCCCn1c(=N)c(C(=O)NCc2ccc3c(c2)OCO3)cc2c(=O)n3ccccc3nc21,20,-27,/
CCCCCCC(=O)N(O)C1CC(=O)N(Cc2ccccc2)C1=O (configuration not stated),-2,66*,32
O=C(Nc1ccccn1)C(NS(=O)(=O)c1cccc2nsnc12)c1ccccc1 (configuration not stated),-8,22,/
Cc1oc(-c2ccc(Cl)cc2)cc1-c1nn2c(-c3ccoc3C)nnc2s1,14,86*,55*
C=CC[C@]12CC=CC(=O)[C@@]1(O)O[C@H](c1ccc(OC)c(OC)c1)[C@H]2C,-10,/,/
COc1ccc(CNC(=O)c2sc(=S)n(-c3ccc(OC)cc3)c2N)cc1,9,/,/
CCCc1nnc(NC(=O)Cn2c(=O)oc3ccccc32)s1,/,77*,-16
Cc1cccc(NC(=O)c2nc[nH]c2C(=O)N[C@@H](Cc2ccccc2)C(=O)OCc2ccccc2)c1,5,/,/
Cc1ccc(C2C(C#N)=C(N)Oc3c2sc2ccccc32)o1 (configuration not stated),6,24,/
COC(=O)C(C)Sc1nc2c(c(=O)n(C)c(=O)n2C)n1CCC(C)C (configuration not stated),/,4,/

# Screening results: PubChem BioAssay, several laboratories
